Test results reported in PubChem BioAssay (EPA / NIEHS).
Calls of active or inactive are those of the source. Rule for the calls: active = hit-call score of the fitted dose curve at least 0.9, where 1 is the maximum; inactive = score below 0.9.

Assay: ATG_GRE_CIS: Attagene CIS-FACTORIAL HepG2 Assay for human Glucocorticoid Response Elements (GRE) (AID 2282947)
Conditions: HepG2 GRE cis-reporter, Attagene multiplex mRNA; actives raise or lower the signal
Summary of the method: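 Assay uses human hepatoma HepG2 cells transfected with cis-promoter reporter units, exposed 24 h. mRNA from reporters detected by RT-PCR plus capillary electrophoresis; DMSO serves as negative control and baseline.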

Question: For `CC(C)C[C@H]1C(=O)N2CCC[C@H]2[C@]2(O)O[C@](NC(=O)[C@@H]3C=C4c5cccc6[nH]c(Br)c(c56)C[C@H]4N(C)C3)(C(C)C)C(=O)N12`, which outcome is on record?
Answer: inactive

Question: With `CCOc1ccccc1OCC` as the molecule, how does the outcome read?
Answer: inactive

Question: Which outcome does the source give for `C=CC(C)(CCC=C(C)C)OC=O` (stereo unspecified) here?
Answer: inactive

Question: Which outcome does the source give for `NC(=O)Nc1ccc(Cl)cc1` here?
Answer: inactive

Question: Which outcome does the source give for `O=C(O)c1ccc(C(=O)O)cc1` here?
Answer: inactive

Question: With `O=C(O)CCCCC1CCSS1` (stereo unspecified) as the molecule, how does the outcome read?
Answer: inactive

Question: Which outcome does the source give for `O=C1CCCCCCCCCCCCCCO1` here?
Answer: inactive

Question: With `C=C(C)C(=O)O` as the molecule, how does the outcome read?
Answer: inactive

Question: For `Cc1ccc(C(=O)O)o1`, which outcome is on record?
Answer: inactive

Question: For `CC(C)(C)NC(N)=O`, which outcome is on record?
Answer: inactive

Question: With `O=S(=O)(O)c1cccc2c(S(=O)(=O)O)cccc12` as the molecule, how does the outcome read?
Answer: inactive

Question: Which outcome does the source give for `CCC/C=C/C=O` here?
Answer: inactive

Question: For `Nc1ccc(S(N)(=O)=O)cc1`, which outcome is on record?
Answer: inactive

Question: With `O=C(Cl)c1cccc(C(=O)Cl)c1` as the molecule, how does the outcome read?
Answer: inactive

Question: With `CCN(CC)c1ccc(C(=C2C=CC(=[N+](CC)CC)C=C2)c2ccc(S(=O)(=O)O)cc2S(=O)(=O)[O-])cc1` as the molecule, how does the outcome read?
Answer: inactive

Question: With `O=c1cc(-c2ccccc2)oc2cc(O)cc(O)c12` as the molecule, how does the outcome read?
Answer: inactive

Question: With `CCCc1ccccc1O` as the molecule, how does the outcome read?
Answer: inactive

Question: Which outcome does the source give for `NC(N)=NC(=O)c1nc(Cl)c(N)nc1N` here?
Answer: inactive

Question: With `C=CC[N+](C)(C)CC=C` as the molecule, how does the outcome read?
Answer: inactive

Question: Which outcome does the source give for `CCCCN` here?
Answer: inactive

Question: With `O=C(O)c1cccc([N+](=O)[O-])c1` as the molecule, how does the outcome read?
Answer: inactive

Question: With `CC1=CCC(O)(C(C)C)CC1` (stereo unspecified) as the molecule, how does the outcome read?
Answer: inactive

Question: For `CN(C)c1ccc(O)c2c1C[C@H]1C[C@H]3[C@H](N(C)C)C(=O)C(C(N)=O)=C(O)[C@@]3(O)C(=O)C1=C2O`, which outcome is on record?
Answer: inactive

Question: For `O=C(O)CN(CCN(CC(=O)O)CC(=O)O)CCN(CC(=O)O)CC(=O)O`, which outcome is on record?
Answer: inactive

Question: For `O=C=NC1CCC(CC2CCC(N=C=O)CC2)CC1` (stereo unspecified), which outcome is on record?
Answer: inactive

Question: Which outcome does the source give for `CC1CC(OC(=O)c2ccccc2O)CC(C)(C)C1` (stereo unspecified) here?
Answer: inactive

Question: With `CC(C)CCCCCCCOC(=O)c1ccc(C(=O)OCCCCCCCC(C)C)c(C(=O)OCCCCCCCC(C)C)c1` as the molecule, how does the outcome read?
Answer: inactive

Question: For `CCCCCCCCCC=O`, which outcome is on record?
Answer: inactive

Question: For `CN(C)C(=N)N=C(N)N`, which outcome is on record?
Answer: inactive

Question: Which AC50 does the source give for `C[C@H]1C[C@@H]2[C@H]([C@@H](O)C[C@@]3(C)[C@H]2CC[C@]3(O)C(=O)CO)[C@@]2(C)C=CC(=O)C=C12` here?
Answer: 0.151 µM (active)

Question: With `Cc1cccc(Nc2ccccc2C(=O)O)c1C` as the molecule, how does the outcome read?
Answer: inactive

Question: With `COc1cc(C=O)ccc1OC(=O)C(C)C` as the molecule, how does the outcome read?
Answer: inactive

Question: For `CCc1ccc(C=O)cc1`, which outcome is on record?
Answer: inactive

Question: For `Cc1ccccc1C=O`, which outcome is on record?
Answer: inactive

Question: Which outcome does the source give for `CCC(C)CCCC(C)(C)O` (stereo unspecified) here?
Answer: inactive

Question: With `Cc1ccc(O)c(C(C)(C)C)c1` as the molecule, how does the AC50 read?
Answer: 100 µM (active)

Question: Which outcome does the source give for `[Ca+2]` here?
Answer: inactive

Question: With `CCCCCCOC(=O)CCCCC` as the molecule, how does the outcome read?
Answer: inactive

Assay: ATG_ISRE_CIS: Attagene CIS-FACTORIAL HepG2 Assay for human Interferon Regulatory Factor 1 (IRF1) binding to an Interferon-Stimulated Response Element (ISRE) (AID 2282948)
Conditions: HepG2 ISRE cis-reporter (Attagene), mRNA transcription readout; actives raise or lower the signal
Summary of the method: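 Cell-based cis-reporter assay; HepG2; 24 h exposure; reporter mRNA by RT-PCR plus capillary electrophoresis fluorescence; activity in either direction scored relative to DMSO.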

Question: For `CC(C)C[C@H]1C(=O)N2CCC[C@H]2[C@]2(O)O[C@](NC(=O)[C@@H]3C=C4c5cccc6[nH]c(Br)c(c56)C[C@H]4N(C)C3)(C(C)C)C(=O)N12`, which AC50 is on record?
Answer: 3.76 µM (active)

Question: With `CCOc1ccccc1OCC` as the molecule, how does the outcome read?
Answer: inactive

Question: For `C=CC(C)(CCC=C(C)C)OC=O` (stereo unspecified), which outcome is on record?
Answer: inactive

Question: With `NC(=O)Nc1ccc(Cl)cc1` as the molecule, how does the outcome read?
Answer: inactive

Question: Which outcome does the source give for `O=C(O)c1ccc(C(=O)O)cc1` here?
Answer: inactive

Question: With `O=C(O)CCCCC1CCSS1` (stereo unspecified) as the molecule, how does the outcome read?
Answer: inactive

Question: Which outcome does the source give for `O=C1CCCCCCCCCCCCCCO1` here?
Answer: inactive

Question: Which outcome does the source give for `C=C(C)C(=O)O` here?
Answer: inactive

Question: For `Cc1ccc(C(=O)O)o1`, which outcome is on record?
Answer: inactive

Question: For `CC(C)(C)NC(N)=O`, which outcome is on record?
Answer: inactive

Question: Which outcome does the source give for `O=S(=O)(O)c1cccc2c(S(=O)(=O)O)cccc12` here?
Answer: inactive

Question: With `CCC/C=C/C=O` as the molecule, how does the outcome read?
Answer: inactive

Question: With `Nc1ccc(S(N)(=O)=O)cc1` as the molecule, how does the outcome read?
Answer: inactive

Question: For `O=C(Cl)c1cccc(C(=O)Cl)c1`, which outcome is on record?
Answer: inactive

Question: With `CCN(CC)c1ccc(C(=C2C=CC(=[N+](CC)CC)C=C2)c2ccc(S(=O)(=O)O)cc2S(=O)(=O)[O-])cc1` as the molecule, how does the outcome read?
Answer: inactive

Question: With `O=c1cc(-c2ccccc2)oc2cc(O)cc(O)c12` as the molecule, how does the outcome read?
Answer: inactive

Question: Which outcome does the source give for `CCCc1ccccc1O` here?
Answer: inactive

Question: With `NC(N)=NC(=O)c1nc(Cl)c(N)nc1N` as the molecule, how does the AC50 read?
Answer: 157 µM (active)

Question: For `C=CC[N+](C)(C)CC=C`, which outcome is on record?
Answer: inactive

Question: With `CCCCN` as the molecule, how does the outcome read?
Answer: inactive

Question: With `O=C(O)c1cccc([N+](=O)[O-])c1` as the molecule, how does the outcome read?
Answer: inactive

Question: Which outcome does the source give for `CC1=CCC(O)(C(C)C)CC1` (stereo unspecified) here?
Answer: inactive

Question: For `CN(C)c1ccc(O)c2c1C[C@H]1C[C@H]3[C@H](N(C)C)C(=O)C(C(N)=O)=C(O)[C@@]3(O)C(=O)C1=C2O`, which outcome is on record?
Answer: inactive

Question: Which outcome does the source give for `O=C(O)CN(CCN(CC(=O)O)CC(=O)O)CCN(CC(=O)O)CC(=O)O` here?
Answer: inactive

Question: Which outcome does the source give for `O=C=NC1CCC(CC2CCC(N=C=O)CC2)CC1` (stereo unspecified) here?
Answer: inactive

Question: For `CC1CC(OC(=O)c2ccccc2O)CC(C)(C)C1` (stereo unspecified), which outcome is on record?
Answer: inactive

Question: For `CC(C)CCCCCCCOC(=O)c1ccc(C(=O)OCCCCCCCC(C)C)c(C(=O)OCCCCCCCC(C)C)c1`, which outcome is on record?
Answer: inactive

Question: Which outcome does the source give for `CCCCCCCCCC=O` here?
Answer: inactive

Question: Which outcome does the source give for `CN(C)C(=N)N=C(N)N` here?
Answer: inactive

Question: With `C[C@H]1C[C@@H]2[C@H]([C@@H](O)C[C@@]3(C)[C@H]2CC[C@]3(O)C(=O)CO)[C@@]2(C)C=CC(=O)C=C12` as the molecule, how does the outcome read?
Answer: inactive

Question: Which outcome does the source give for `Cc1cccc(Nc2ccccc2C(=O)O)c1C` here?
Answer: inactive

Question: For `COc1cc(C=O)ccc1OC(=O)C(C)C`, which outcome is on record?
Answer: inactive

Question: With `CCc1ccc(C=O)cc1` as the molecule, how does the outcome read?
Answer: inactive

Question: With `Cc1ccccc1C=O` as the molecule, how does the outcome read?
Answer: inactive

Question: With `CCC(C)CCCC(C)(C)O` (stereo unspecified) as the molecule, how does the outcome read?
Answer: inactive

Question: With `Cc1ccc(O)c(C(C)(C)C)c1` as the molecule, how does the outcome read?
Answer: inactive

Question: Which outcome does the source give for `[Ca+2]` here?
Answer: inactive

Question: With `CCCCCCOC(=O)CCCCC` as the molecule, how does the outcome read?
Answer: inactive
